Measurements reported in PubChem BioAssay (EPA / NIEHS).
Values joined by “and” are separate entries in the source; they are usually repeats but may differ in a detail not shown here. Identical values can stand only once. Inconclusive results are not listed. Some structures have more than one record in an assay (separate samples or runs), and their calls can disagree. Active and inactive are the calls of the source. The calls were made as follows, unless noted: active = hit-call score of the fitted dose curve at least 0.9, where 1 is the maximum; inactive = score below 0.9.

Key:
[1] = biological target: Glucocorticoid receptor (Homo sapiens) (UniProt P04150); experiment: ATG_GR_TRANS: Attagene TRANS-FACTORIAL HepG2 Assay for human Glucocorticoid Receptor (GR) (AID 2282978; active = hit-call score of the fitted dose curve at least 0.9, where 1 is the maximum;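 also: activators score as hits since higher reporter transcript over DMSO is fitted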); conditions: HepG2 Attagene TRANS GR reporter, mRNA transcription
Glucocorticoid receptor (Homo sapiens), sequence (P04150 whole entry, looked up, the tested form may be a part): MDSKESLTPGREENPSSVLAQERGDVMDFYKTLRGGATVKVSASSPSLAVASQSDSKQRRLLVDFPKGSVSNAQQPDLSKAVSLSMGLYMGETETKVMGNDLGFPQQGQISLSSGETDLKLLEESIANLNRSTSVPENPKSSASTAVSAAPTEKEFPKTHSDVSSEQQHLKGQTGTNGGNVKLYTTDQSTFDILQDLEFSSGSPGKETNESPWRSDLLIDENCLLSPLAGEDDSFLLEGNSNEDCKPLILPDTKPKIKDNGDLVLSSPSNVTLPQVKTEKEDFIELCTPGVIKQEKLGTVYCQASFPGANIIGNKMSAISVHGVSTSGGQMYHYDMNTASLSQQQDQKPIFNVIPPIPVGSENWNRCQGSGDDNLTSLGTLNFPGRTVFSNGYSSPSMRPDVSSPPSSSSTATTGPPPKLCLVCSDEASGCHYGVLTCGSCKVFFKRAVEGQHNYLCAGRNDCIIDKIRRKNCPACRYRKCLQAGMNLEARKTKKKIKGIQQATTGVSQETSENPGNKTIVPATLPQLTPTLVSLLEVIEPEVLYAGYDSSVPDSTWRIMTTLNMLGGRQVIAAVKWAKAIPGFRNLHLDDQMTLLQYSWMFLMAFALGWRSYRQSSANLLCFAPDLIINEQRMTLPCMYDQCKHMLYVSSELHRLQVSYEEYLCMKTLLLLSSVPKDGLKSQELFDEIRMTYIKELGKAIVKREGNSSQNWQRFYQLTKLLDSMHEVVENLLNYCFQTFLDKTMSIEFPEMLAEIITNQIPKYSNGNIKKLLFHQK
Outline: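 Transiently transfected HepG2 cells express chimeric NR-GAL4 proteins acting on GAL4-UAS reporter units. Compounds are applied for 24 h. mRNA induction over DMSO is measured by capillary electrophoresis.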

[2] = biological target: Bile acid receptor (Homo sapiens) (UniProt Q96RI1); experiment: ATG_FXR_TRANS: Attagene TRANS-FACTORIAL HepG2 Assay for Farnesoid X Receptor (FXR) (AID 2282979; active = hit-call score of the fitted dose curve at least 0.9, where 1 is the maximum;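 also: hits raise reporter mRNA above DMSO so AC50 marks FXR activation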); conditions: HepG2 Attagene TRANS FXR-GAL4 reporter transcription
Bile acid receptor (Homo sapiens), sequence (Q96RI1 whole entry, looked up, the tested form may be a part): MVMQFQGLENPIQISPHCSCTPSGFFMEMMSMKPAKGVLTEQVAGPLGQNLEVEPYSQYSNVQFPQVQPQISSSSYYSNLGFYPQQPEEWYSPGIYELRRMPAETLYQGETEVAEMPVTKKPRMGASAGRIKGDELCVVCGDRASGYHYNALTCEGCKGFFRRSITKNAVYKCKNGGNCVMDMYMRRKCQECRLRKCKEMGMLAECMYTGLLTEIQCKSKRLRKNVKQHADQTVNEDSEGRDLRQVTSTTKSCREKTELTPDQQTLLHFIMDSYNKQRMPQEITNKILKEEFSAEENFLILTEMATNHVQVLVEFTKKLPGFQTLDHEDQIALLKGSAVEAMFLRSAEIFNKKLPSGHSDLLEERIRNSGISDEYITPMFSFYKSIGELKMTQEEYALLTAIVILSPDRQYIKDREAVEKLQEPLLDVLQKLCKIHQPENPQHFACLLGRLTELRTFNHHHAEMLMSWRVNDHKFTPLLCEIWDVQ
Outline: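 After 24 h chemical treatment of transfected HepG2 cells, GAL4-UAS reporter transcripts driven by an exogenous FXR-GAL4 fusion were measured by RT-PCR and capillary electrophoresis. Increases over DMSO were fitted.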

[3] = biological target: Oxysterols receptor LXR-beta (Homo sapiens) (UniProt P55055); experiment: ATG_LXRb_TRANS: Attagene TRANS-FACTORIAL HepG2 Assay for human Liver X Receptor beta (LXRb) (AID 2282981; active = hit-call score of the fitted dose curve at least 0.9, where 1 is the maximum); conditions: HepG2 Attagene TRANS GAL4-LXRb reporter, mRNA
Oxysterols receptor LXR-beta (Homo sapiens), sequence (P55055 whole entry, looked up, the tested form may be a part): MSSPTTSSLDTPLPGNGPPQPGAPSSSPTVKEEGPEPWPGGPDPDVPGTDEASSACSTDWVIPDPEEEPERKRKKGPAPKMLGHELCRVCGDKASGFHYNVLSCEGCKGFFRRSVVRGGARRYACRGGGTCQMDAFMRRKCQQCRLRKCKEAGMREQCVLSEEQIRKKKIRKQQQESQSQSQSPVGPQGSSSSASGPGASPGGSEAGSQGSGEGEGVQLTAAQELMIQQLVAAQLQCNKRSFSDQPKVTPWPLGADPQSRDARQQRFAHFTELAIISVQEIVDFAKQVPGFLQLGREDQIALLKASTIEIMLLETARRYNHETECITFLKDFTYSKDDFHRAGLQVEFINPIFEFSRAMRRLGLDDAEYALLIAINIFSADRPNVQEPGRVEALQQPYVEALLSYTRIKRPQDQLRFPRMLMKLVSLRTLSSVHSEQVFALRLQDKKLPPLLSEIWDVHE
Outline: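 After 24 h chemical treatment of transfected HepG2 cells carrying exogenous NR-Gal4 chimeras, reporter mRNA was quantified by fluorescent RT-PCR and capillary electrophoresis; activity taken as increase over DMSO controls.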

[4] = biological target: Hepatocyte nuclear factor 4-alpha (Homo sapiens) (UniProt P41235); experiment: ATG_HNF4a_TRANS: Attagene TRANS-FACTORIAL HepG2 Assay for human Hepatocyte Nuclear Factor 4 alpha (HNF4a) (AID 2282982; active = hit-call score of the fitted dose curve at least 0.9, where 1 is the maximum); conditions: HepG2 HNF4a transactivation reporter, mRNA readout
Hepatocyte nuclear factor 4-alpha (Homo sapiens), sequence (P41235 whole entry, looked up, the tested form may be a part): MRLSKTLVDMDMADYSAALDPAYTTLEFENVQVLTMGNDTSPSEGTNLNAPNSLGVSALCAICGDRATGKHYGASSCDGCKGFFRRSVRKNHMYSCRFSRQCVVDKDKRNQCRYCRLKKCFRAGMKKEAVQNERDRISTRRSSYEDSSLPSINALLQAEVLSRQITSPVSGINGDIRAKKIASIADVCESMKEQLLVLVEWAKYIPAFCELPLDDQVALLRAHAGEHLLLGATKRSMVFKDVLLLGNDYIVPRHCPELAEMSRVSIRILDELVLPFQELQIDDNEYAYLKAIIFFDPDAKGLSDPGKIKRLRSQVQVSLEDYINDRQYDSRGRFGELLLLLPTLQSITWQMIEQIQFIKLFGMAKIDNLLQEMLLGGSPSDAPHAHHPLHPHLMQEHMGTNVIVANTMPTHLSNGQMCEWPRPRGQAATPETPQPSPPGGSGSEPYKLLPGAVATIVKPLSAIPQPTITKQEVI
Outline: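 Activity of an exogenous HNF4a–Gal4 fusion scored as induced GAL4-UAS reporter transcripts after 24 h chemical exposure of transfected human HepG2 cells. Read-out via RT-PCR with 6-FAM labelling and capillary electrophoresis; rise over DMSO baseline.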

[5] = ATG_M_06_TRANS: Attagene TRANS-FACTORIAL HepG2 Assay for M06 Transcription Factor (Internal Marker) (AID 2282983; active = hit-call score of the fitted dose curve at least 0.9, where 1 is the maximum;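 also: reporter transcript level by RT-PCR then capillary electrophoresis fluorescence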); conditions: HepG2 Attagene TRANS M06 internal marker reporter
Outline: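 Multi-reporter-transfected HepG2, 24 h treatment; reporter transcripts quantified via RT-PCR, primer-extension labelling and CE. DMSO-normalized gain-of-signal fit.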

[6] = ATG_M_32_TRANS: Attagene TRANS-FACTORIAL HepG2 Assay for M32 Transcription Factor (Internal Marker) (AID 2282984; active = hit-call score of the fitted dose curve at least 0.9, where 1 is the maximum;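 also: transcript level of a background control reporter unit measured by RT-PCR and capillary electrophoresis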); conditions: HepG2 Attagene TRANS M32 internal marker reporter
Outline: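 Internal background reporter in transfected HepG2: after 24 h chemical exposure, RNA reverse-transcribed, reporter cDNA amplified, fluorescently labelled and HpaI-cut, then sized by capillary electrophoresis. Gain of signal fitted against DMSO control.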

[7] = biological target: Nuclear receptor subfamily 4 group A member 2 (Homo sapiens) (UniProt P43354); experiment: ATG_NURR1_TRANS: Attagene TRANS-FACTORIAL HepG2 Assay for human Nuclear Receptor Related Protein 1 (NURR1) (AID 2282985; active = hit-call score of the fitted dose curve at least 0.9, where 1 is the maximum); conditions: HepG2 Attagene TRANS reporter, mRNA readout
Nuclear receptor subfamily 4 group A member 2 (Homo sapiens), sequence (P43354 whole entry, looked up, the tested form may be a part): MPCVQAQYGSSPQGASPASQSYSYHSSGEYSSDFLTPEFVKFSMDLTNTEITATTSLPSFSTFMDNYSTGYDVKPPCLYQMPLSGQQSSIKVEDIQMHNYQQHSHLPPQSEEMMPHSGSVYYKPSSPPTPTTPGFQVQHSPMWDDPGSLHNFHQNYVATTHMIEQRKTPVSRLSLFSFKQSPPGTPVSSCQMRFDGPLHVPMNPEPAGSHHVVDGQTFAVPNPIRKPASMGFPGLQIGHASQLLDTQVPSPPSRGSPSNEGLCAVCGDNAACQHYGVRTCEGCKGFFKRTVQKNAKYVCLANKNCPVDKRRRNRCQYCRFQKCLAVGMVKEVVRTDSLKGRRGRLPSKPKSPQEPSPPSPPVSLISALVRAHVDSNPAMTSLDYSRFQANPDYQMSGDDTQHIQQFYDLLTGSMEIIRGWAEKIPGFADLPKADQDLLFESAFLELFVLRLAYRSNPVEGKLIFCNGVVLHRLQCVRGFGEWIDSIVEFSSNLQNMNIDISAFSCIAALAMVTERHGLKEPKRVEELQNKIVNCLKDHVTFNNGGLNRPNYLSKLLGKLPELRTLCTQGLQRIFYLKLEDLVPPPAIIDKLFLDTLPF
Outline: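 Reporter transcript induction, measured by RT-PCR with fluorescent labelling, HpaI digestion and capillary electrophoresis, after 24 hr dosing of human HepG2 cells transiently expressing an exogenous NR-Gal4 fusion with GAL4-UAS-driven reporters; DMSO as baseline.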

[8] = biological target: Transcriptional activator Myb (Homo sapiens) (UniProt P10242); experiment: ATG_Myb_CIS: Attagene CIS-FACTORIAL HepG2 Assay for human Myeloblastosis (Myb) Proto-Oncogene Transcription Factor (AID 2282986); conditions: HepG2 Attagene CIS-FACTORIAL Myb reporter transcription; actives raise or lower the signal
Transcriptional activator Myb (Homo sapiens), sequence (P10242 whole entry, looked up): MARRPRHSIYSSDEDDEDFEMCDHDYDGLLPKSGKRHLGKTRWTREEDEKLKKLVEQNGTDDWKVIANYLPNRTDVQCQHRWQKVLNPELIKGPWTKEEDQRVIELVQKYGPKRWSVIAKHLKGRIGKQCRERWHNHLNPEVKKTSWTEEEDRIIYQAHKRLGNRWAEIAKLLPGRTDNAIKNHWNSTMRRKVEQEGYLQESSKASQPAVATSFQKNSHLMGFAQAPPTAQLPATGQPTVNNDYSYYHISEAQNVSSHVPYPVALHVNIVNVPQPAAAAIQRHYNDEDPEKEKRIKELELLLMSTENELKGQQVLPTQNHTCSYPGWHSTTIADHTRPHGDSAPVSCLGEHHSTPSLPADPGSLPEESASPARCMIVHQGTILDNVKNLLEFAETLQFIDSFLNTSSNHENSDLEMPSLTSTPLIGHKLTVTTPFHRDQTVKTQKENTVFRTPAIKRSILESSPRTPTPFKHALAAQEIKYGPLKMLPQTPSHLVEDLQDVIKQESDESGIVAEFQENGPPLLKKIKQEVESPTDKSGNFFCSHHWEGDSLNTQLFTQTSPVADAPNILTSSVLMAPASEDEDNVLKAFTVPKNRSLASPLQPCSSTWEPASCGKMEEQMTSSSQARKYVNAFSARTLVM
Outline: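 Using HepG2 liver cells bearing transiently transfected cis-promoter reporter constructs, the assay measures induction or loss of reporter mRNA after 24 hours of dosing. Detection used fluorescently labeled RT-PCR products separated by capillary electrophoresis.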

[9] = biological target: Nuclear respiratory factor 1 (Homo sapiens) (UniProt Q16656); experiment: ATG_NRF1_CIS: Attagene CIS-FACTORIAL HepG2 Assay for human Nuclear Respiratory Factor 1 (NRF1) Orphan Gene (AID 2282987); conditions: HepG2 NRF1 cis-element reporter, Attagene multiplex; actives raise or lower the signal
Outline: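 Reporter mRNA induction or loss in HepG2 cells after 24 h dosing; cis-regulated reporter constructs report endogenous transcription-factor activity. Quantified by RT-PCR/capillary electrophoresis fluorescence, DMSO-referenced.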

[10] = biological target: Myc proto-oncogene protein (Homo sapiens) (UniProt P01106); experiment: ATG_Myc_CIS: Attagene CIS-FACTORIAL HepG2 Assay for human Myelocytomatosis (Myc) Proto-Oncogene Transcription Factor (AID 2282990); conditions: HepG2, Attagene cis-reporter transcription factor activity; actives raise or lower the signal
Myc proto-oncogene protein (Homo sapiens), sequence (P01106 whole entry, looked up, the tested form may be a part): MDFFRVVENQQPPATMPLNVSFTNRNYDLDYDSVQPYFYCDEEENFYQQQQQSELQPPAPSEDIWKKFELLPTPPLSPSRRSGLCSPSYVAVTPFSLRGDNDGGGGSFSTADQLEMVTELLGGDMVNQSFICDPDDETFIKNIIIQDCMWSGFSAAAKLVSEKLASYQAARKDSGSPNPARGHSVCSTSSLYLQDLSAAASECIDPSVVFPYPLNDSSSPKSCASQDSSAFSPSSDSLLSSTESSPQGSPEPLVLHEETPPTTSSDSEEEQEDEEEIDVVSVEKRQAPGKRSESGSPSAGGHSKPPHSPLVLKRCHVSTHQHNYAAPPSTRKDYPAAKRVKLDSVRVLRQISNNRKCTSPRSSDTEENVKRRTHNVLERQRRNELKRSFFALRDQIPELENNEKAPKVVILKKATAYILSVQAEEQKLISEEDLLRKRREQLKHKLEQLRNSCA
Outline: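 After 24 h chemical treatment of HepG2 cells carrying multiplexed cis-regulated reporter constructs, reporter transcripts quantified by RT-PCR and capillary electrophoresis of fluorescent fragments. Gain or loss fitted against DMSO baseline.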

[11] = ATG_NF_kB_CIS: Attagene CIS-FACTORIAL HepG2 Assay for human Nuclear Factor Kappa B (NF-kB) (AID 2282991); conditions: HepG2 Attagene cis-factorial NF-kB reporter mRNA; actives raise or lower the signal
Outline: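 DMSO served as negative control and baseline for bidirectional curve fitting. Transiently transfected HepG2 cells were dosed for 24 h, then reporter transcripts were measured by RT-PCR with capillary electrophoresis detection.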

[12] = ATG_NRF2_ARE_CIS: Attagene CIS-FACTORIAL HepG2 Assay for human Nuclear Factor Erythroid 2 Related Factor 2 (NFR2) response to Antioxidant Response Elements (ARE) (AID 2282992); conditions: HepG2 Attagene ARE/NRF2 reporter, transcription factor activity; actives raise or lower the signal;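 as to AC50: reporter mRNA level measured by RT-PCR and capillary electrophoresis fluorescence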
Outline: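 Endogenous transcription factor activity in human liver HepG2 cells is tracked via a cis-element-driven reporter within a multiplexed set. mRNA induction is read by RT-PCR and capillary electrophoresis after 24 h, with DMSO as baseline.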

[13] = ATG_Oct_MLP_CIS: Attagene CIS-FACTORIAL HepG2 Assay for human Octamer-Binding Transcription Factor (Oct) (AID 2282993); conditions: HepG2 Attagene cis-factorial Oct reporter, mRNA; actives raise or lower the signal
Outline: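 Transient MRTU transfection of HepG2 → 24 h compound treatment → RNA isolation, reverse transcription, PCR → 6-FAM primer extension, HpaI digest → capillary electrophoresis. Activity fitted both directions against DMSO.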

[14] = biological target: Cellular tumor antigen p53 (Homo sapiens) (UniProt P04637); experiment: ATG_p53_CIS: Attagene CIS-FACTORIAL HepG2 Assay for human p53 Transcription Factor (AID 2282994); conditions: HepG2 p53 cis-element reporter, Attagene mRNA; actives raise or lower the signal
Cellular tumor antigen p53 (Homo sapiens), sequence (P04637 whole entry, looked up, the tested form may be a part): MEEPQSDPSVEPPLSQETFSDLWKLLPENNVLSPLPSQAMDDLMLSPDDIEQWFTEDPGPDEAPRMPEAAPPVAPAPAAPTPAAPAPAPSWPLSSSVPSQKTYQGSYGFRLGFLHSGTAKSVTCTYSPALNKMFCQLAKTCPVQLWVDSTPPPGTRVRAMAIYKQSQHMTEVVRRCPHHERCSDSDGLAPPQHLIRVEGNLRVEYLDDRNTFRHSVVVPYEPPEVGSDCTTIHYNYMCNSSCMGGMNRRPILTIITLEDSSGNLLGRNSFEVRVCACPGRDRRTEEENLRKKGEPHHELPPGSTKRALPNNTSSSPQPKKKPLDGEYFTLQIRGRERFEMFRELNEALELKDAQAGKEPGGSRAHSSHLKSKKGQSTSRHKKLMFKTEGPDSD
Outline: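 Steps: transfect HepG2 with multiplexed cis reporter constructs; dose chemicals 24 h; extract RNA, reverse-transcribe, PCR-amplify reporter sequences; FAM-label, HpaI-digest, resolve fragments by CE. Activity fitted both directions relative to DMSO.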

[15] = BSK_3C_TissueFactor: BioMAP Diversity Plus: 3C Assay for Tissue Factor Biomarker Activity (AID 2282997); conditions: BioMAP 3C HUVEC, tissue factor biomarker readout; actives raise or lower the signal
Outline: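 In this endothelial system, HUVEC are treated for 24 h and Tissue Factor is assessed by ELISA, normalised to DMSO.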

[16] = BSK_3C_uPAR: BioMAP Diversity Plus: 3C Assay for Urokinase-type plasminogen activator receptor (uPAR) Biomarker Activity (AID 2282998); conditions: BioMAP 3C HUVEC, uPAR biomarker ELISA; actives raise or lower the signal
Outline: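 ELISA readout of uPAR on human vascular endothelium (umbilical vein primary cells), taken 24 h after chemical dosing. Increases and decreases are both fitted relative to DMSO vehicle.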

[17] = BSK_3C_VCAM1: BioMAP Diversity Plus: 3C Assay for Vascular cell adhesion molecule 1 (VCAM1) Biomarker Activity (AID 2282999); conditions: BioMAP 3C HUVEC, VCAM1 ELISA, cytokine-stimulated; actives raise or lower the signal
Outline: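 Activity fitted in both directions relative to DMSO, with ELISA measurement of the surface marker on primary HUVEC (3C) at 24 h post-treatment; parallel SRB staining (0.1% SRB, TCA-fixed, 560 nm) flagged overt cytotoxicity.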

[18] = BSK_4H_Eotaxin3: BioMAP Diversity Plus: 4H Assay for Eotaxin 3 Biomarker Activity (AID 2283000); conditions: primary human endothelial cells (HUVEC); actives raise or lower the signal
Outline: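 ELISA quantitation of CCL26 (Eotaxin-3) protein from chemically dosed human vascular endothelial cells at 24 h; increases and decreases both scored relative to DMSO-treated baseline.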

[19] = biological target: Oxysterols receptor LXR-alpha (Homo sapiens) (UniProt Q13133); experiment: ATG_LXRa_TRANS: Attagene TRANS-FACTORIAL HepG2 Assay for human Liver X Receptor alpha (LXRa) (AID 2282980; active = hit-call score of the fitted dose curve at least 0.9, where 1 is the maximum); conditions: HepG2 Attagene TRANS reporter, LXRa transactivation
Oxysterols receptor LXR-alpha (Homo sapiens), sequence (Q13133 whole entry, looked up, the tested form may be a part): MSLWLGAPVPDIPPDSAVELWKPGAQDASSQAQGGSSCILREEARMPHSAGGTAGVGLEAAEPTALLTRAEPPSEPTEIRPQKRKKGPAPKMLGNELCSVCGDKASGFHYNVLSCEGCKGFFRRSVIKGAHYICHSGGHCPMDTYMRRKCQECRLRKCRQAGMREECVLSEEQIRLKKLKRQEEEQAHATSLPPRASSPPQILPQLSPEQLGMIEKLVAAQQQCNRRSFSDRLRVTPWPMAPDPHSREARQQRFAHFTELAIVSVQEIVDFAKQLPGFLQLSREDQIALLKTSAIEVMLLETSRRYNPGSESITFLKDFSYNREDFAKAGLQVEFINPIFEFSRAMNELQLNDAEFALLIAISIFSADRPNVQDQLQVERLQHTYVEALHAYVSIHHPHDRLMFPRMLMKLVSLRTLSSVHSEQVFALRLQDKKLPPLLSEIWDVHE
Outline: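 In this multiplexed TRANS system, compounds act on HepG2 cells carrying GAL4-UAS reporter units and a receptor-GAL4 fusion for 24 h. Induced reporter RNA is amplified, fluorescently labelled and sized by capillary electrophoresis, with DMSO as baseline.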

[20] = ATG_NFI_CIS: Attagene CIS-FACTORIAL HepG2 Assay for human Nuclear Factor I (NFI) (AID 2282989); conditions: HepG2 cis-regulatory reporter, NFI response element transcription; actives raise or lower the signal
Outline: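 Transient MRTU transfection of HepG2 → 24 h chemical dosing → total RNA, oligo(dT) RT → PCR, 6-FAM primer extension, HpaI cut → capillary electrophoresis. Endpoint fitted bidirectionally relative to DMSO.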

Measured: AC50

CCCCC(CC)COC(=O)c1ccccc1C(=O)OCC(CC)CCCC (stereo not given)
not listed: [19] | [20]
inactive: all other assays above

COC(=O)C=C(C)OP(=O)(OC)OC
active: [12] 50 µM
not listed: [5] | [11] | [19] | [20]
inactive: all other assays above

CNC(=O)ON=CC(C)(C)SC
inactive: [1] | [2] | [19] | [3] | [4] | [5] | [6] | [7] | [8] | [9] | [20] | [10] | [11] | [12] | [13] | [14] | [15] | [16] | [17] | [18]
active: [9] 43.4 µM

COc1nc(C)nc(NC(=O)NS(=O)(=O)c2ccccc2CCC(F)(F)F)n1
inactive: [1] | [2] | [19] | [3] | [4] | [5] | [6] | [7] | [8] | [9] | [10] | [11] | [12] | [13] | [14] | [15] | [16] | [17] | [18]
active: [12] 16.7 µM and 31.3 µM

COC(=O)C(C)Oc1ccc(Oc2ccc(Cl)cc2Cl)cc1 (stereo not given)
active: [16] 25.7 µM and 20 µM and 13.3 µM | [18] 26.5 µM
inactive: [1] | [2] | [19] | [3] | [4] | [5] | [6] | [7] | [8] | [9] | [10] | [11] | [12] | [13] | [14] | [15] | [17] | [18]

C=CCC1=C(C)C(OC(=O)C2C(C=C(C)C)C2(C)C)CC1=O (stereo not given)
active: [2] 35.7 µM and 35 µM and 27.2 µM | [4] 179 µM | [9] 136 µM and 144 µM | [11] 43.2 µM and 105 µM | [13] 47.5 µM [middle of 5 runs] | [14] 170 µM and 86.4 µM | [15] 34 µM [middle of 4 runs] | [16] 35.3 µM [middle of 4 runs] | [17] 33.2 µM and 31 µM and 29.8 µM | [18] 33.4 µM and 38.4 µM and 32.5 µM
inactive: [1] | [2] | [19] | [3] | [4] | [5] | [6] | [8] | [9] | [10] | [11] | [13] | [14] | [17] | [18]
